# Screening results: PubChem, National Center for Advancing Translational Sciences (NCATS)
# CHX counter – Cycloheximide Counterscreen for Small Molecule Inhibitors of Shiga Toxin; cell reporter, cycloheximide protein synthesis inhibition counterscreen; 300,000 tested, 12% active; max response, %; AID 2314, 2010; in the data active = max response mostly above about 13%, no sharp cut-off; inactive = mostly below about 14%; note: read at 38.3 µM for the half of the compounds with a filed dose; 0% is about no effect
# Sm TGR inh – qHTS Assay for the Inhibitors of Schistosoma Mansoni Peroxiredoxins | Potency, µM (doses to about 114 µM), for the others: at the highest dose activity change, negative = inhibition, most hits filed as inhibitors | 360,000 tested, 3% active | purified TGR, DTNB reduction, TNB absorbance 405 nm | Schistosoma mansoni thioredoxin glutathione reductase (TGR), Q962Y6; note: potency is the fitted concentration of half-maximal effect; % is set by controls: 0 for no effect and ±100 for the full control effect; nearly all actives have a fitted effect of over 60% in size
#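 First, TGR (20 nM dispensed) and NADPH were mixed with compound. Second, a 15 min room-temperature incubation followed. Third, further NADPH and then DTNB were added to start the reaction. Finally, TNB absorbance was monitored kinetically.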
# Shiga inhibitor – A qHTS for Small Molecule Inhibitors of Shiga Toxin | Vero cells, Shiga toxin protein synthesis inhibition reporter | inhibition, % at 38.7 µM | 290,000 tested, 9.2% active; in the data active = inhibition mostly above about 28%, no sharp cut-off; inactive = mostly below about 43%; note: 0% is about no effect
# TbPYK inhibitor – qHTS of Trypanosoma Brucei Inhibitors; pyruvate kinase (Trypanosoma brucei), Q57TT1; TbPYK enzyme, Kinase-Glo Plus ATP luminescence, 45 min; Potency, µM (highest dose often 76.8 µM), for inactives: at the top dose activity, negative = inhibition, most hits filed as inhibitors; 410,000 tested, 0.12% active; note: potency is the fitted concentration of half-maximal effect; % is set by controls: 0 for no effect and ±100 for the full control effect; nearly all actives have a fitted effect of over 50% in size
#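 TbPYK + substrate in 50 mM TEA pH 7.2, 100 mM KCl, 10 mM MgCl2, 0.05% BSA, 0.01% Tween-20; cpd pinned; ADP 130 uM final; 45 min RT; Kinase-Glo Plus 10 min; luminescence endpoint.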
# LmPK inh – qHTS Assay for Inhibitors of Leishmania Mexicana Pyruvate Kinase (LmPK); purified LmPK, Kinase-Glo ATP luminescence, 1 h; AID 1721, 2009; Potency, µM (titrated, usually from 57.5 µM), for inactives: top-dose activity change, negative = inhibition, usual class: inhibitors; Q27686; 290,000 tested, 0.37% active; note: potency is the fitted concentration of half-maximal effect; % is set by controls: 0 for no effect and ±100 for the full control effect
# Target sequence (Q27686 whole entry, looked up): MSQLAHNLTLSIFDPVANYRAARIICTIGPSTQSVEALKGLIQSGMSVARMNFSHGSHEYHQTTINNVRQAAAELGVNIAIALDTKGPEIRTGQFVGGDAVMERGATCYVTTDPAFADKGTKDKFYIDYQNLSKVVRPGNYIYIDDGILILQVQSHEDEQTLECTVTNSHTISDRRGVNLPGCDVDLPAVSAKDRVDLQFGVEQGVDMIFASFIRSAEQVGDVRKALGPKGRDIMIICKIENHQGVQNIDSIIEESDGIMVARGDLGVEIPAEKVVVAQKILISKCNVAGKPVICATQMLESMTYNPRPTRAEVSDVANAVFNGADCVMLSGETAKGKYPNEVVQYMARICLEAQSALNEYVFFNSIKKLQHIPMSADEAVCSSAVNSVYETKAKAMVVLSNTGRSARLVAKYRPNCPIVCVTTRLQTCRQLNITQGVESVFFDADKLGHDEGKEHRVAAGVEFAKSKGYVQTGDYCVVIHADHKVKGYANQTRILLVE
#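 0.1 nM LmPK, 0.5 mM PEP, 0.1 mM ADP; 50 mM imidazole pH 7.2, 7 mM MgCl2, 50 mM KCl; 1 h RT. Kinase-Glo luminescence readout, normalized to no-enzyme (full inhibition) and uninhibited wells.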
# FBPA Giardia inh – qHTS Assay for Inhibitors of Fructose-1,6-bisphosphate Aldolase from Giardia Lamblia; AID 2451, 2010; purified Giardia FBPA; A8B2U2; 290,000 tested, 0.71% active; Potency, µM (doses to about 59.6 µM), for the others: at the top dose activity, negative = inhibition, hits mostly inhibitors; note: potency is the fitted concentration of half-maximal effect; % is set by controls: 0 for no effect and ±100 for the full control effect; nearly all actives have a fitted effect of over 55% in size
#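 Giardia FBPA (40 nM reagent) was preincubated 10 min at RT with compound (up to 57.5 uM final), then substrate plus GAPDH/TPI/NAD/arsenate coupling system with diaphorase/resazurin was added; resorufin fluorescence (525/598 nm) was read after 20 min.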
# Starred values were filed as active, the others as inactive; ? = inconclusive; · = no result shown; [ ] = dose if it differs, or a comment. Shown is part of a subset that was picked to be rich in hits. Unless noted, calls come from the whole dose curve; as a rule, active = well fitted curve in the direction sought with a large enough effect; inconclusive = small, poorly fitted or top-dose-only effect, or another doubt; inactive = no such curve, though single readings can be large; an effect the other way counts as inactive or inconclusive.
SMILES,CHX counter,Sm TGR inh,Shiga inhibitor,TbPYK inhibitor,LmPK inh,FBPA Giardia inh
COCCCNC(=S)Nc1ccc(C)cc1,0,-31%,4,1%,-3%,1%
CC[C@H](C)[C@H](NC(=O)CNC(=O)[C@H](CCCNC(=N)N)NC(=O)CNC(=O)[C@@H](NC(=O)[C@H](Cc1ccc(O)cc1)NC(=O)[C@H](Cc1c[nH]c2ccccc12)NC(=O)[C@H](C)NC(=O)[C@@H]1CCCN1C(=O)[C@H](CC(N)=O)NC(=O)[C@@H](NC(=O)[C@H](CC(=O)O)NC(=O)[C@@H]1CCCN1C(=O)[C@@H](N)[C@@H](C)O)[C@@H](C)CC)[C@@H](C)O)C(=O)N[C@@H](CCCNC(=N)N)C(=O)N1CCC[C@H]1C(=O)N[C@H](C(=O)NCC(=O)N[C@@H](CCCNC(=N)N)C(=O)N[C@@H](Cc1ccccc1)C(N)=O)C(C)C,-6,·,-6,·,·,-2%
C=CCOC[C@@H]1CN2[C@H](c3ccc(Br)cc3)[C@@H](C)CC[C@H]2C(=O)O1,·,·,·,·,·,2%
CC1=C(C(=O)Nc2ccccn2)C(c2ccc3c(c2)OCO3)C2=C(CC(C)(C)CC2=O)N1 (stereo not drawn),16*,11%,31,2%,-4%[11.5 µM],2%
O=C(N/N=C/c1c[nH]c2ccccc12)c1cccc([N+](=O)[O-])c1,26*,-10%,17,9%,4%,-11%
COC(=O)C(Cc1c[nH]c2ccccc12)NC(=O)c1ccccc1Br (stereo not drawn),8,-15%,54,3%,8%,-4%
COc1ccc(CNc2nccn3ccnc23)cc1,·,·,·,3%,·,·
COc1ccc(C=NNC(=S)Nc2ccc(F)cc2)cc1OC,·,·,·,1%,·,·
CCn1nnc2cc(C(=O)NCCc3ccccc3F)ccc21,19,4%,58*,2%,-12%,1%
O=C(CC1(CC2=NS(=O)(=O)c3ccccc3N2)CCCC1)NCCc1ccccc1,8.5*,-9%,18,-8%,-2%,3%
CC1CN(Cc2c(O)ccc3c2oc(=O)c2ccccc23)CC(C)O1 (stereo not drawn),6,-22%,-9,?,-1%,16µM*
COC(=O)C1=C2N(Cc3ccccc3)C(C)=C(C(=O)OC)C(c3ccccc3)N2C(=O)[C@](O)(C(=O)OC)C1 (stereo partly drawn),·,·,·,·,·,1%[12.9 µM]
O=[N+]([O-])c1ccc2nonc2c1Nc1ccccc1,23*,0%,43,-1%,-1%,8%
CCc1cc(C(=O)Nc2cnn(Cc3ccc(F)cc3)c2)no1,·,8%,·,-2%,·,·
COc1ccc(S(=O)(=O)Nc2cccc(-c3ccc(N4CCCC4)nn3)c2)c(OC)c1,·,0%,·,-21%,·,·
N#Cc1c(N2CCOCC2)nc(-c2ccco2)c2c1CCCC2,-5,2.8µM*,-1,-21%,2%,4%
CSc1ccc(/C=C/C(=O)c2ccc(O)cc2)cc1,44*,-16%,91*,1%,-17%,13%
CCCc1cc(=O)c2ccc(OCC(C)=O)cc2o1,2,15%,3,-3%,7%,4%
COc1ccccc1NC(=O)COC(=O)c1ccc2ccccc2n1,·,·,·,4%,·,·
Brc1ccc(-c2ccc(C3Nc4cccc5cccc(c45)N3)o2)cc1,·,35µM*,·,·,·,·
CSc1ccc(CNC(=O)Cn2nc(N3CCN(c4ccccc4)CC3)ccc2=O)cc1,·,-3%,·,3%,·,·
O=C(CSc1nc2[nH]ncc2c(=O)n1-c1ccccc1Br)NCc1ccco1,4,22µM*,9,-13%,1%,20%
Cc1cccc(NC(=O)Nc2cc(C)on2)c1,39*,0%,71*,-3%,0%,9%
COc1ccc(-c2coc3cc(OC)cc(O)c3c2=O)cc1,52*,7%,51*,1%,-6%,·
CC1(C)CC(=O)C(N=Nc2cc(S(=O)(=O)N3CCOCC3)ccc2Cl)=C(O)C1,-1,10µM*,3,5%,9%,-2%
SMILES,CHX counter,Sm TGR inh,Shiga inhibitor,TbPYK inhibitor,LmPK inh,FBPA Giardia inh
CC(C)C1C(=O)N(Cc2cn(CCC3OCCCO3)nn2)CCS(=O)(=O)N1Cc1ccc(-c2ccc(Cl)c(Cl)c2)cc1 (stereo not drawn),·,·,·,2%,·,·
COc1cc(OC)cc(C(=O)Nc2ccc3oc(-c4ccccc4C)nc3c2)c1,·,-5%,·,-9%,·,·
Clc1ccc(OCc2nc(-c3ccncc3)no2)c(Cl)c1,64*,10%,122*,-4%,1%,6%
O=C(c1cccc([N+](=O)[O-])c1)n1nc(-c2ccccc2)nc1NCc1ccccc1,20*,3%,48*,2%,0%,-2%
CC(=O)N(CCN(C)C)c1nc2cc3c(cc2s1)OCCO3,31*,-13%,66*,-6%,-7%,·
N#Cc1c(NC(=O)CSc2ncnc3sccc23)oc(-c2ccco2)c1-c1ccco1,-3,4µM*,-19,-4%,27%,?
CC(C)(C)C(=O)COC(=O)c1ccc(N)c([N+](=O)[O-])c1,43*,1%,83*,-5%,-22%,-2%
